# From PubChem BioAssay AID1851 (National Center for Advancing Translational Sciences (NCATS), 2009)
# Where “and” joins values, the source holds several entries; their conditions need not be identical. Equal values may be shown once. About 5,800 (36%) of roughly 16,000 compounds were called active. Inconclusive results (about 23%) are left out. The call rests on the fitted dose curve; in most records, active means well fitted curve in the direction sought with a large enough effect; inconclusive means small, poorly fitted or top-dose-only effect, or effect the other way; inactive means no such curve, though single readings can be large or run the other way. The list shows a part of the results. Where a structure was tested more than once in an assay, its records may differ in their call.
# Target: Cytochrome P450 2C19 (Homo sapiens) (UniProt P33261)
# Experiment: Cytochrome panel assay with activity outcomes
# Settings: recombinant CYP, pro-luciferin dealkylation, luminescence, p450-cyp2c19; series mostly up to 57.1 µM; activity, negative = inhibition: at the top concentration
# On the % scale 0 is the no-effect control and ±100 the full control effect.
# Sequence of Cytochrome P450 2C19 (Homo sapiens) (P33261 whole entry, looked up): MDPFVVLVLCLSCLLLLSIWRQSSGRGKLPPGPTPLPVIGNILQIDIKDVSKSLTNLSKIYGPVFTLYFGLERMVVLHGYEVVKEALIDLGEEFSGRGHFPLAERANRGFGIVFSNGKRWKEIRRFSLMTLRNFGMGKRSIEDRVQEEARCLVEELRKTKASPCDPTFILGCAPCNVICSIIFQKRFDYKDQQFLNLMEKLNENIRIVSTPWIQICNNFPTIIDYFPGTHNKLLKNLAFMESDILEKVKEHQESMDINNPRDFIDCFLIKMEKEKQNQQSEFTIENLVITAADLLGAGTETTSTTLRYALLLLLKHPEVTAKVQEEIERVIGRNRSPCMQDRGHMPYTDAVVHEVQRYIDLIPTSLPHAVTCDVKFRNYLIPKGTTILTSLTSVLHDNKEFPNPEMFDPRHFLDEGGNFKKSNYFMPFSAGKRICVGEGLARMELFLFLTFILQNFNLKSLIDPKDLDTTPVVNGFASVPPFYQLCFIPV
SMILES,"activity, negative = inhibition",AC50
CC(=O)N1CCC2(CCCN(c3ncccn3)C2)CC1,-33.5% (inactive),
CC(C)OC(=O)C(CC(=O)O)N1CCOCC1 (stereo unspecified),-11.3% (inactive),
O=C(c1ccc(C(F)(F)F)cc1)c1c[nH]c(C(=O)NCCCn2ccnc2)c1,,0.631 µM (active)
COc1cccc(/C=N/NC(=O)C(=O)NCc2cccnc2)c1,-29.3% (inactive),
Cn1nccc1C(=O)Nc1ccc(Cl)cc1,,31.6 µM (active)
COCCNC(=O)c1cn(Cc2c(F)cccc2Cl)nn1,,14.1 µM (active)
CC1=C[N+](=O)c2ccccc2[N+]1=O,5.82% [at 11.4 µM] (inactive),
C[N+]1(CCC(=O)c2ccco2)CC2CCC(CC2)C1 (stereo unspecified),-31.3% [at 11.4 µM] (inactive),
O=C(CCn1c(=O)[nH]c2ccsc2c1=O)Nc1ccc(F)c(F)c1,-13.9% (inactive),
Cn1ncc2c(Nc3cccc(C(=O)O)c3)ncnc21,-25.1% (inactive),
O=[N+]([O-])c1cccc(-c2nc(-c3ccncc3)no2)c1,,0.891 µM (active)
O=C(c1ccco1)N1CCC2(CCN(Cc3nccs3)CC2)CC1,,inactive
COC(=O)C1=C(CSc2nncn2C)NC(=O)NC1c1ccc(F)cc1 (stereo unspecified),-22.7% (inactive),
CC(C)(C)C(=O)NC(=C(Cl)Cl)P(=O)(O)O,-39.2% (inactive),
C/C(=N/NS(=O)(=O)c1ccc(C)cc1)c1cccc(NC(=O)c2cccc(Cl)c2)c1,,2 µM (active)
Cn1cnc2c(NCc3ccccc3)nc(NCCO)nc21,0.577% (inactive),
CCNC(=O)c1ccc(-n2nc(C(F)(F)F)c3c2CCCC3)cc1,,5.62 µM (active)
CC(C)CC(C(=O)NCC1CCCO1)N(C(=O)Cn1nnc(-c2ccc(F)cc2)n1)c1ccccc1F (stereo unspecified),,25.1 µM (active)
COc1ccc(C(=O)N2CCC3(CC2)CN(c2ccncc2)C3)cc1,12.9% (inactive),
OC(COCC1COc2ccccc2O1)CN1CCN(c2ccccc2F)CC1 (stereo unspecified),,28.2 µM (active)
CCOC(=O)NC(=O)CSc1nc2ccc(OCC)cc2[nH]1,,14.1 µM (active)
Cc1nc2nc(SCC(=O)NCc3ccco3)nn2c(C)c1Cc1c(F)cccc1Cl,,15.8 µM (active)
O=S(=O)(NCCCCCCc1ccccc1)c1cccc2c(Cl)cccc12,,1 µM (active)
CN(Cc1ccccc1)c1nc(-c2ccc([N+](=O)[O-])cc2)nc2ccccc12,-10.7% (inactive),

SMILES,"activity, negative = inhibition",AC50
O=C(N/N=C1\CCCc2ccccc21)c1ccc([N+](=O)[O-])cc1Cl,,4.47 µM (active)
O=C(c1cnccn1)N1CCC[C@@]2(CCN(C(c3ccccc3)c3ccccc3)C2)C1,-31.3% (inactive),
Clc1ccccc1-c1cc(NCc2cccnc2)ncn1,-38% (inactive),
CN(c1ccc(C(=O)NCc2ccccn2)cc1)S(C)(=O)=O,3.47% (inactive),
CC(Oc1ccc(Cl)cc1)c1ccnn1S(=O)(=O)c1ccccc1 (stereo unspecified),,0.501 µM (active)
Cn1cc(-c2nc3cnc(Oc4cccc(Cl)c4)nc3n(CCC#N)c2=O)c2ccccc21,-28% (inactive),
ClC(Cl)(Cl)C(N1CCN(c2ccccc2)CC1)N1CCN(c2ccccc2)CC1,21% [at 11.4 µM] (inactive),
COc1ccc(OCCn2c(C)c(/C=N/n3cnnc3)c3ccccc32)cc1,,0.355 µM (active)
CNc1ncnc2c1ncn2[C@@H]1O[C@@H](CO)[C@H](O)[C@@H]1O,,inactive
CNc1ncncc1-c1ccccc1C,-36.9% (inactive),
CC1=CC(=C2C(=O)c3ccccc3C2=O)C=C(C)O1,,25.1 µM (active)
CN(C(=S)Nc1ccccc1F)C1(c2ccccc2Cl)CCCCC1=O (stereo unspecified),,1.26 µM (active)
COC(=O)N1CCC2(CCN(C(=O)Nc3ccc(OC)cc3)CC2)CC1,-1.54% (inactive),
Cn1c(=O)n(C)c2cc(S(=O)(=O)O)ccc21,-14.7% (inactive),
Oc1ccccc1CNCc1ccccc1O,-44.5% [at 11.4 µM] (inactive),
CCc1cc2c(=O)c(-c3nc4ccccc4[nH]3)coc2cc1OC(=O)N1CCOCC1,,15.8 µM (active)
O=C(CCN1C(=O)c2ccccc2C1=O)Oc1ccc2ccccc2c1,-7.77% (inactive),
O=c1c(-c2cccs2)nc2cnc(Nc3ccccc3)nc2n1C[C@H]1CCCO1,-17.3% (inactive),
C[C@@H](N)C(=O)O,-2.97% (inactive),
COc1cccc(N2C(=O)C(CC(=O)Nc3ccccc3)N(C3CCCCC3)C2=O)c1 (stereo unspecified),,4.47 µM (active)
Fc1ccc(C(OCCCc2cnc[nH]2)c2ccc(F)cc2)cc1,,0.00398 µM (active)
O=C(CSc1nnc(-c2ccccc2)n1-c1ccccc1)c1cccs1,,0.631 µM (active)
Cc1ccc(C(=O)c2cn[nH]c2-c2cc(Cl)ccc2O)cc1,,0.708 µM (active)
O[C@H](CCCN1CCN(c2ncc(F)cn2)CC1)c1ccc(F)cc1,-16.9% (inactive),

SMILES,"activity, negative = inhibition",AC50
COc1ccccc1N/C(=N/S(=O)(=O)c1ccc(C)cc1)c1ccc(Cl)cc1,,4.47 µM (active)
C=CCn1c(Cc2c[nH]c3ccccc23)nnc1SCC(=O)NCc1ccccc1,,25.1 µM (active)
CCOC(=O)CC(Nc1nc(N2CCOCC2)nc(N2CCOCC2)n1)c1ccccc1Cl (stereo unspecified),,3.16 µM (active)
Cc1ccc(C)c(-c2cc(C(=O)Nc3nccs3)c3ccccc3n2)c1,,10 µM (active)
Nc1nc(Br)c2ccccc2c1-c1ccc(F)cc1,,2.82 µM (active)
COc1ccc(C(=O)c2ccccc2)cc1Br,,8.91 µM (active)
CCOC(=O)C1=C(N)n2c(s/c(=C/c3ccccc3)c2=O)=C(C(=O)OCC)C1c1ccccc1 (stereo unspecified),2.19% (inactive),
Cc1cc(NC(=O)C2C3C(=O)N(Cc4ccc(Cl)cc4)C(C(=O)NC(C)(C)C)C34C=CC2(C)O4)no1 (stereo unspecified),-3.6% (inactive),
COC(=O)CSC1=C(C#N)C(c2cccc(F)c2)CC(=O)N1 (stereo unspecified),,11.2 µM (active)
CCc1cccc2c3c([nH]c12)[C@@](CC)(CC(=O)O)OCC3,-5.37% [at 25.6 µM] (inactive),
Cc1ccc(S(=O)(=O)N[C@H]2COC(=O)C/C=C\[C@@H](C)COC(=O)C/C=C\[C@@H]2C)cc1,12.1% [at 11.4 µM] (inactive),
COc1ccc(C(=O)[C@H](Br)[C@H](Br)C(=O)O)cc1,-1.07% [at 11.4 µM] (inactive),
O=C(Nc1ccccc1C(=O)NCC1CCCO1)c1ccc(Cl)cc1Cl (stereo unspecified),,14.1 µM (active)
Cc1nc2cnc(N3CCOCC3)nc2n(Cc2cccs2)c1=O,-25.7% (inactive),
COc1ccc(CONS(=O)(=O)c2ccc(NC(C)=O)cc2)cc1Cl,,2.24 µM (active)
Nc1nc2c(c(=O)[nH]1)CN(CCCN1CCOCC1)CN2,24.4% [at 11.4 µM] (inactive),
O=C(O)c1nn(-c2ccc(Cl)cc2)c2c1C(=O)c1ccccc1C2=O,4.89% [at 11.4 µM] (inactive),
CCOc1ccc2c(c1)nc(SCC(=O)c1ccc(Br)s1)n2C,,0.708 µM (active)
C=CCn1c(SCc2ccc3c(c2)OCO3)nc2scc(-c3ccco3)c2c1=O,,1.41 µM (active)
COCC(=O)N1CCC2(CC1)CN(Cc1ccc(C#N)cc1)C2,24.8% (inactive),
O=C(Nc1ccc(-c2cn3ccccc3n2)cc1)c1cc(Br)ccc1O,-1.2% [at 11.4 µM] (inactive),
COc1cccc(Nc2ncc3nc(-c4ccc(Cl)cc4)c(=O)n(CCC#N)c3n2)c1,-11.3% (inactive),
CC(C)(C)N1C(=O)[C@@H]2[C@H]3C(=CC[C@H]2C1=O)C(=O)[C@H]1O[C@H]1[C@H]3O,18.8% [at 11.4 µM] (inactive),
Cc1ccc(-n2[nH]c(C)c(C=Nc3ccc4[nH]c(=O)[nH]c4c3)c2=O)cc1C,-6.05% (inactive),

SMILES,"activity, negative = inhibition",AC50
CCn1c(SCc2cccc(C)c2)nnc1-c1ccc(C)cc1,,2.24 µM (active)
CNCCNS(=O)(=O)c1cccc2cnccc12,-28.3% (inactive),
C[C@@H](C(=O)Nc1ccc2ccccc2c1)[C@@H]1C[C@@]1(C)[C@@H](N)c1ccccc1,-33.6% (inactive),
CSc1ccc2c(c1)[C@H](N1CCN(C)CC1)Cc1ccccc1S2,,inactive and 2.51 µM (active) and 7.94 µM (active)
CSc1nc(Oc2ccc(=O)[nH]n2)nc(N(C)C)n1,-10.6% (inactive),
CN(C)C(=O)c1ccc(-c2nccc(NCc3ccccc3)n2)cc1,-44.6% (inactive),
CNc1cc(-c2c(C)noc2C)ncn1,-0.312% (inactive),
COC(=O)c1[nH]c2ccc(Br)cc2c1NC(=O)CN1CCN(C2CCCCC2)CC1,,15.8 µM (active)
CCN(CC)CCOc1ccc(Cc2ccccc2)cc1,,15.8 µM (active)
O=S(=O)(Nc1ccc2c(c1)OCCO2)c1cccc2cccnc12,,3.55 µM (active)
COc1ccc(N2C(=O)CSC2c2cccc(F)c2)c(OC)c1 (stereo unspecified),,11.2 µM (active)
CCN(CC)C(=O)CSc1nnc(-c2ccco2)n1N,-20.6% (inactive),
COCC(=O)N1CCC[C@@]2(CCN(Cc3nccs3)C2)C1,-3.18% (inactive),
c1ccc(-c2cccc(N3CCC4(CCNCC4)CC3)c2)cc1,-43% (inactive),
CC1=C/C(=C(/c2ccc(O)c(C)c2)c2ccccc2C(=O)O)C=CC1=O,,0.00316 µM (active)
COc1ccccc1CNc1ncnc2ccc(-c3ccccc3OC)cc12,,3.16 µM (active)
CCNc1ncc2nc(C)c(=O)n(C[C@H]3CCCO3)c2n1,4.63% (inactive),
Cc1cnc(CNc2ncnc3ccc(-c4cccc(NS(C)(=O)=O)c4)cc23)cn1,-33.4% (inactive),
CCc1c(C(=O)NCc2ccc3c(c2)OCO3)[nH]c(C)c1C(C)=O,,7.08 µM (active)
Cc1ccc(NC(=O)N(Cc2ccco2)C(C)c2ccco2)cc1C (stereo unspecified),,5.62 µM (active)
O=C(/C=C/c1cccnc1)c1ccc(NC(=O)c2cccc(Br)c2)cc1,,2.51 µM (active)
CCc1c(C)nc2ncnn2c1NCCc1ccc(OC)cc1,,3.55 µM (active)
Cc1cc(C)cc(C(=O)N(C)[C@H](Cc2ccc(-c3ccccc3)cc2)C(=O)N[C@@H](Cc2c[nH]c3ccccc23)C(=O)O)c1,,10 µM (active)
Oc1ccc2ccccc2c1CN(Cc1c(O)ccc2ccccc12)C1CCCCC1,,1 µM (active)
